Test results taken from PubChem BioAssay.
“And” between values parts separate entries of the source, which are not always exact repeats. Identical values can stand only once. The source made the active and inactive calls.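 Rule for the calls, unless noted: active = inhibition at or above 50% relative to wild type and mutant plate controls; inactive = inhibition below 50%.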

Columns and labels:
[1] = inhibitors of TNFa-induced NFkB p65 translocation, primary screen, imaging, HUVEC, MLSMR starter and 10KST1 sets (AID 438;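 active = inhibition above 20% together with a positive visual image hit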;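 note: compound added about 3h40 before a 20 min TNFalpha stimulation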;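 for inhibition: signal is the nuclear over cytoplasmic p65 intensity ratio per well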); conditions: HUVEC TNFa-induced p65 nuclear translocation; cell count: measured here: nuclei count (cytotoxicity indicator), at 2.08 µM; inhibition: at 2 µM, stronger effect = higher value, 0% TNFa-plus-vehicle, 100% no-TNFa wells
[2] = reduction of polyQ htt aggregates in cells – imaging, exon1htt(103Q)mCFP cells, high-content imaging, primary screen (AID 483;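 active = visual image review flags a hit and inhibition of aggregation exceeds 20%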;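 note: compound exposure lasted 3 days before fixation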;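 for nuclei count: percent of the per-plate median nuclei count of sample wells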); conditions: exon1htt(103Q)mCFP cell line, aggregate imaging, at 2 µM; inhibition of aggregation: stronger effect = higher value; nuclei count: measured here: cell count, toxicity
[3] = endothelial E-selectin expression blockers – imaging, HUVEC, immunofluorescence, MLSMR starter and 10KST1 sets, primary screen (AID 487;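 active = visually confirmed hit in the image check and inhibition above 20%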;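 for inhibition: signal is fraction of cell area covered by stained E-selectin grains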;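 for nuclei count: 100% = median nuclei count of all wells on the same plate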); conditions: HUVEC TNFalpha-induced E-selectin immunofluorescence imaging, at 2 µM; inhibition: stronger effect = higher value; nuclei count: measured here: cell number, toxicity
[4] = Primary imaging screen for DUSP6 inhibitors that restore phospho-Erk in transfected HeLa cells, chemical complementation (AID 609;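 active = compounds giving at least 50% inhibition in the cell-based MKP-3 phosphatase rescue imaging test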;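 for inhibition: phospho-Erk level distribution per well compared with pooled transfected vehicle control wells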); conditions: HeLa MKP-3 transfected, phospho-Erk imaging KS statistic, at 10 µM, cells stimulated with TPA for 15 min
[5] = molecular target: Dual specificity protein phosphatase 6 (Homo sapiens) (UniProt Q16828); experiment: as above; conditions: HeLa MKP-3 transfected, phospho-Erk imaging KS statistic; at 10 µM; stronger effect = higher value; cells stimulated with TPA for 15 min
[6] = molecular target: Voltage-gated potassium channel subunit beta-2 (Rattus norvegicus) (UniProt P62483); experiment: inhibitors of rat Kvbeta2 reductase activity – biochemical, NADPH fluorescence, primary screen (AID 622;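 active = fluorescence slope higher than the sample average by over 3 SD, cut at about -0.22 in these data, passing the limit was not always enough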;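 note: slope of raw intensity against log time taken from 70 to 1610 s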); conditions: recombinant KvBeta, 4-cyanobenzaldehyde reduction, at 10 µM, stronger effect = higher value
[7] = molecular target: Voltage-gated potassium channel subunit beta-2 (Rattus norvegicus) (UniProt P62483); experiment: enhancers of rat Kvbeta2 NADPH turnover – biochemical, NADPH fluorescence, primary screen (AID 623;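 active = NADPH fluorescence slope more negative than the mean of all samples by about 3 SD, 99.7% confidence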;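 note: fluorescence intensity change per second fitted from 20 to 320 s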); conditions: Recombinant KvBeta, NADPH fluorescence decrease slope, 10 min; at 10 µM; stronger effect = lower value
[8] = molecular target: Alpha-2C adrenergic receptor (Homo sapiens) (UniProt P18825); experiment: compounds altering alpha2C-coupled GIRK flux – cell-based, HEK293 alpha2C/GIRK1/2, thallium flux, primary screen (AID 624;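 active = fluorescence slope after compound addition differing from the mean of all screened samples at 99.7% confidence, in either direction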;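 note: slope of fluorescence ratio to pre-addition baseline per second over 15 to 24 s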); conditions: thallium flux BTC fluorescence, at 10 µM, actives lie on both sides
[9] = inhibitors of larval lipid processing in zebrafish, primary screen, whole organism, PED6 fluorescence, gall bladder and intestine (AID 686;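 active = a full or partial loss of lipid-probe fluorescence in the fish gall bladder, intestine or both, judged by eye; inactive = no fluorescence loss, or compound toxic to the fish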;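 note: larvae 5 to 7 days old with five fish per well; signal comes from phospholipase A2 cleavage of quenched PED6 carried via bile; overnight exposure to compound and PED6 before scoring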); conditions: Zebrafish larvae PED6 lipid processing, fluorescence scoring; screened at 20 µM (by protocol)
[10] = loss of swimming-algae plug formation – whole organism, Chlamydomonas reinhardtii, WT vs cilia-less mutant, absorbance, 96-well, primary screen (AID 463189); conditions: Chlamydomonas reinhardtii gravitaxis, OD600 absorbance, 2 days; at 10 µM; stronger effect = higher value;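 note: 0% = wild type cc124 cells in DMSO and 100% = ciliumless bld1 mutant cells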
[11] = blockers of RIG-like receptor reporter activation – cell-based, Sendai virus stimulus, luciferase, 10K MLSCN set, TLR/RLR signaling modifier project, primary screen (AID 602276;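 active = inhibition at or above 50% at 10 µM; inactive = inhibition below 50%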;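 note: firefly luciferase from ISG56 promoter only with Renilla not read in this screen; 0% = Sendai virus plus DMSO and 100% = medium plus DMSO without virus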); conditions: HEK293 RL24 IRF3 luciferase reporter, at 10 µM, stronger effect = higher value
[12] = TLR3 IRF3 reporter activation blockers – cell-based, poly I:C stimulus, luciferase, 10K MLSCN set, primary screen (AID 602277;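 active = inhibition of the reporter signal at or above 50%; inactive = inhibition below 50%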); conditions: HEK293-TLR3 RL24 IRF3 luciferase reporter, at 10 µM, stronger effect = higher value
[13] = measured here: cell density z-score
[14] = measured here: nuclear c-Myc green intensity z-score
[15] = measured here: nuclear pErk red intensity z-score, stronger effect = higher value

Sequence of Alpha-2C adrenergic receptor (Homo sapiens) (P18825 whole entry, looked up): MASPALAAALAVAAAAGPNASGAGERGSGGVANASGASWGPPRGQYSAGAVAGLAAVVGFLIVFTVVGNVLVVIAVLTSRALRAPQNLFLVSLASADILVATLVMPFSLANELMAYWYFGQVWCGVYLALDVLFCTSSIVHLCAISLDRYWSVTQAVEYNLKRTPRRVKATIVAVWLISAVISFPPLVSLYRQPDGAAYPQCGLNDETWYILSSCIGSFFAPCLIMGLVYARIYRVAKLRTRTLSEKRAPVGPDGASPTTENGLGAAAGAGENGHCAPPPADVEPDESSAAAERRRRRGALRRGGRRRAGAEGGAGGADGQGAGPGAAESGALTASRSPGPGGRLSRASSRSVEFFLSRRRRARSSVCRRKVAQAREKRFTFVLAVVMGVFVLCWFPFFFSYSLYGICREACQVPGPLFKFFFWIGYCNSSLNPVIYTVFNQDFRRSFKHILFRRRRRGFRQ
Sequence of Voltage-gated potassium channel subunit beta-2 (Rattus norvegicus) (P62483 whole entry, looked up): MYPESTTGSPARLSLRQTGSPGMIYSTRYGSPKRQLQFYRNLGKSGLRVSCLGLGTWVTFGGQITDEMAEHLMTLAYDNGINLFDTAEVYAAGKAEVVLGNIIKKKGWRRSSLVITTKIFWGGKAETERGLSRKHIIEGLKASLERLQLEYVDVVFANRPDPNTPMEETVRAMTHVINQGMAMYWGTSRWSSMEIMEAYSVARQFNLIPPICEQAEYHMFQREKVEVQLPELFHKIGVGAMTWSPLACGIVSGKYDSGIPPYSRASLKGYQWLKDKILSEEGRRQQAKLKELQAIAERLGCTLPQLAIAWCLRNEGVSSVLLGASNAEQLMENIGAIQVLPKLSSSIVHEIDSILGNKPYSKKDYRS
Sequence of Dual specificity protein phosphatase 6 (Homo sapiens) (Q16828 whole entry, looked up): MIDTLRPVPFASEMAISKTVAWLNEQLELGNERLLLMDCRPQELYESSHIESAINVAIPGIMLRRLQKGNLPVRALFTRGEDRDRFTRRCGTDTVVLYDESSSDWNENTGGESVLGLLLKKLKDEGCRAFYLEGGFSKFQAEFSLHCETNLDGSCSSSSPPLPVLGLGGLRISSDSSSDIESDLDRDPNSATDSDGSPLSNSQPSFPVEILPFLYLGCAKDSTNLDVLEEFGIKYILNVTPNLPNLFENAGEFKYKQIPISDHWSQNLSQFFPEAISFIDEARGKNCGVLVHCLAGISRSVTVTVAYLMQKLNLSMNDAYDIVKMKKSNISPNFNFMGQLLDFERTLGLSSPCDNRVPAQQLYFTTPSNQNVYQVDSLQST

Row | Compound | cell count [1] | inhibition [1] | inhibition of aggregation [2] | nuclei count [2] [%] | inhibition [3] | nuclei count [3] [%] | z-score [4, 13] | z-score [4, 14] | z-score [4, 15] | inhibition [5] | fluorescence slope [6] | NADPH fluorescence slope [7] | slope [8] | outcome [9] | inhibition [10] | inhibition [11] | inhibition [12]
1 | CC1=C(c2ccc(Cl)cc2)[N+](=O)C(C)(C)N1[O-] | 523 | -5.6% (inactive) | 8.9% (inactive) | 94.8 | -69.5% (inactive) | 124 | 0.834 | -1.84 | 0.735 | 6.04% (inactive) | -0.408 (inactive) | -7.3e-06 (inactive) | 0.00633 (inactive) | inactive | 21.6% (inactive) | -0.683% (inactive) | 15.7% (inactive)
2 | NS(=O)(=O)c1cc2c(cc1Cl)NC(C1C[C@H]3C=C[C@@H]1C3)NS2(=O)=O (some centres not stated) | 536 | -8.9% (inactive) | -11.7% (inactive) | 102 | 6.1% (inactive) | 120 | 0.229 | 0.164 | 0.0197 | -6.41% (inactive) | -0.525 (inactive) | -1.3e-05 (inactive) | 0.00377 (inactive) | inactive | 20.5% (inactive) | -6.01% (inactive) | -8.05% (inactive)
3 | Cc1cc(C)n(-c2nnc(C)n2/N=C/c2ccco2)n1 | 609 | -8.3% (inactive) | -21.9% (inactive) | 106 | -232% (inactive) | 159 | 1.68 | -0.585 | 0.108 | 20.2% (inactive) | -0.501 (inactive) | -5.1e-05 (inactive) | 0.00494 (inactive) | inactive | 17.4% (inactive) | 17.4% (inactive) | 24% (inactive)
4 | CN1CCCN(C(c2ccccc2)c2ccc(Cl)cc2)CC1 (configuration not stated) | 564 | 5.7% (inactive) | -11.5% (inactive) | 103 | -6.3% (inactive) | 120 | 0.561 | -0.226 | 0.2 | -5.24% (inactive) | -0.519 (inactive) | -1.7e-06 (inactive) | 0.00369 (inactive) | inactive | 43% (inactive) | -26.9% (inactive) | 68.6% (active)
5 | C[C@H]1C[C@@H]2[C@H]([C@@H](O)C[C@@]3(C)[C@H]2CC[C@]3(O)C(=O)CO)[C@@]2(C)C=CC(=O)C=C12 | 665 | -3.7% (inactive) | 10.3% (inactive) | 101 | -77.5% (inactive) | 120 | 1.04 | 0.95 | 0.348 | 7.39% (inactive) | -0.512 (inactive) | -7.2e-05 (inactive) | 0.00539 (inactive) | inactive | 7.13% (inactive) | 11.3% (inactive) | 36.5% (inactive)
6 | Cn1ncc2c(Nc3ccccc3Br)ncnc21 | 339 | -21% (inactive) | 21.2% (inactive) | 99.3 | -72.4% (inactive) | 128 | 0.246 | -0.649 | -0.252 | 14% (inactive) | -0.443 (inactive) | -2.6e-05 (inactive) | 0.00658 (inactive) | inactive | 13.6% (inactive) | 2.79% (inactive) | -6.76% (inactive)
7 | NNC(=O)c1ccncc1 | 640 | 1.1% (inactive) | -3.3% (inactive) | 113 | -58.5% (inactive) | 126 | 1.92 | 0.875 | -1.14 | 16.8% (inactive) | -0.467 (inactive) | -6.4e-05 (inactive) | 0.00499 (inactive) | inactive | 2.05% (inactive) | 13.6% (inactive) | 39.7% (inactive)
8 | C(=C\c1ccccc1)/CN1CCN(C(c2ccccc2)c2ccccc2)CC1 | 635 | -9.5% (inactive) | -21.5% (inactive) | 107 | -95.1% (inactive) | 131 | 0.835 | -0.254 | 0.957 | 11.3% (inactive) | -0.448 (inactive) | -6.1e-05 (inactive) | 0.00492 (inactive) | inactive | 126% (active) and 125% (active) | 9.39% (inactive) | 26.9% (inactive)
9 | OCCNC1=NCCN1 | 552 | -6.3% (inactive) | 28.8% (active) | 104 | -4.8% (inactive) | 146 | -0.706 | -1.05 | 0.931 | -3.98% (inactive) | -0.523 (inactive) | -7.4e-05 (inactive) | 0.00539 (inactive) | inactive | -5.29% (inactive) | 17.3% (inactive) | 20.3% (inactive)
10 | C[C@@H]1C[C@H]2[C@@H]3CCC4=CC(=O)C=C[C@]4(C)[C@@]3(F)[C@@H](O)C[C@]2(C)[C@H]1C(=O)CO | 647 | -8.8% (inactive) | 0% (inactive) | 59.5 | -68% (inactive) | 134 | 1.14 | 0.339 | -1.14 | 31.1% (inactive) | -0.536 (inactive) | -9.8e-05 (inactive) | 0.00544 (inactive) | inactive | 4.88% (inactive) | -17.5% (inactive) | -9.26% (inactive)
11 | CN1C2C=C3C(C#N)=C(N)C(C#N)(C#N)[C@@H](c4ccc(Cl)cc4)[C@@H]3C1CC2 (some centres not stated) | 492 | -3.5% (inactive) | 11.7% (inactive) | 110 | -63.9% (inactive) | 120 | 1.1 | -0.782 | 0.349 | -2.47% (inactive) | -0.517 (inactive) | -1.7e-05 (inactive) | 0.00502 (inactive) | inactive | 11.6% (inactive) | 13.8% (inactive) | 29.9% (inactive)
